In the supplement of paper PMC10849652:
About 8,800 targets were measured; listed, in parts, are those with a hit and a random draw of the rest. About 0.5% of all pairs of compound and target were hits.

Experiments:
Experiment in all cases: log2 fold change, soluble protein after heating vs DMSO (PISA); higher = thermal stabilisation; K562 lysate, 10 uM; active = over 0.2 and 3.5 SD of the protein, either way, in both replicates (recomputed)
[1] = compound: CC1=C(C2=C(C=C1)C(=O)C3=CC=CC=C3N2CCCN)C
Outline: (§1)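 Values give the log-two fold change in thermal stability against solvent controls, from duplicates. Crude K562 extract at 1 mg/mL protein, made by dounce homogenisation in PBS pH 7.4 with 1 mM MgCl2, was treated with 10 μM compound for 30 min. After 3 min heating across 48°C-58°C, aliquots were pooled, adjusted to 0.5% NP-40 at 4°C and centrifuged at 21,000xg for 90 min. The supernatant was measured by TMTpro 16plex LC-MS/MS with channel sums equalised.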

[2] = compound: CCCS(=O)(=O)Nc1ccc(F)c(C(=O)c2c[nH]c3ncc(-c4ccc(Cl)cc4)cc23)c1F [vemurafenib]
Outline: as §1

[3] = compound: CC[C@@H]1C(=O)N(C)c2cnc(Nc3ccc(C(=O)NC4CCN(C)CC4)cc3OC)nc2N1C1CCCC1
Outline: as §1

[4] = compound: CCn1cc(-c2ccnc3[nH]c(-c4cccc(CN(C)C)c4)cc23)c(-c2ccc(NC(=O)N(C)C)cc2)n1
Outline: as §1

[5] = compound: CN1CCC(CNc2ccc3ncc(-c4cccc(OC(F)(F)F)c4)n3n2)CC1
Outline: as §1

[6] = compound: CN1CCN(CCOc2cc(OC3CCOCC3)c3c(Nc4c(Cl)ccc5c4OCO5)ncnc3c2)CC1 [saracatinib]
Outline: as §1

[7] = compound: C=CC(=O)N1CCC[C@@H](n2nc(-c3ccc(Oc4ccccc4)cc3)c3c(N)ncnc32)C1 [ibrutinib]
Outline: as §1

[8] = compound: CC(C)(C)Cn1c(N)nc2ccc(-c3[nH]c(C(C)(C)C)nc3-c3ccc(F)cc3)nc21 [ralimetinib]
Outline: as §1

[9] = compound: CC(C)(O)CC(=O)NCCn1ccc2ncnc(Nc3ccc(Oc4cccc(C(F)(F)F)c4)c(Cl)c3)c21
Outline: as §1

[10] = compound: CC(C)C1=C2N=C(C=C(N2N=C1)NCC3=CC=CC=C3)NCCCCCCN
Outline: as §1

[11] = compound: CC1=C(C(CC(=O)N1)C2=CC=C(C=C2)C(F)(F)F)C(=O)NC3=C(C=C4C(=C3)C=NN4)F
Outline: as §1

[12] = compound: CC1=C(C=C(C=C1)NC(=O)C2=CC(=CC=C2)C(C)(C)C#N)NC3=CC4=C(C=C3)N=CN(C4=O)C
Outline: as §1

[13] = compound: CC1=C(C=C(C=C1)NC(=O)C2=CC(=CC=C2)N(C)C)NC(=O)C3=CC=C(C=C3)O
Outline: as §1

[14] = compound: CCN(CCCOc1ccc2c(Nc3cc(CC(=O)Nc4cccc(F)c4)[nH]n3)ncnc2c1)CCOP(=O)(O)O [barasertib]
Outline: as §1

[15] = compound: CCn1c(C(=O)N(C2CC2)C2CC2)cc2c3c(ncn3C)c(Nc3cc(C)n(C)n3)nc21
Outline: as §1

[16] = compound: CN1CCN(c2nc(C3=C(c4c[nH]c5ccccc45)C(=O)NC3=O)c3ccccc3n2)CC1 [sotrastaurin]
Outline: as §1

[17] = compound: CC(=O)c1cnc2ccc(-c3cc(Cl)c(O)c(Cl)c3)nc2c1N[C@H]1CC[C@H](CN(C)C)CC1
Outline: as §1

[18] = compound: CC1=CC=C(C=C1)SC2=C3C=C(SC3=CN=C2)C(=O)N
Outline: as §1

[19] = compound: CCCS(=O)(=O)Nc1ccc(F)c(C(=O)c2c[nH]c3ncc(Cl)cc23)c1F
Outline: as §1

[20] = compound: CC[C@@H]1C(=O)N(C)c2cnc(Nc3ccc(C(=O)N[C@H]4CC[C@H](N5CCN(CC6CC6)CC5)CC4)cc3OC)nc2N1C(C)C [volasertib]
Outline: as §1

Measured: log2 fold change

ITGB1BP2 (UniProt Q9UKP3)
Chain of UniProt Q9UKP3 (Q9UKP3 whole entry, looked up): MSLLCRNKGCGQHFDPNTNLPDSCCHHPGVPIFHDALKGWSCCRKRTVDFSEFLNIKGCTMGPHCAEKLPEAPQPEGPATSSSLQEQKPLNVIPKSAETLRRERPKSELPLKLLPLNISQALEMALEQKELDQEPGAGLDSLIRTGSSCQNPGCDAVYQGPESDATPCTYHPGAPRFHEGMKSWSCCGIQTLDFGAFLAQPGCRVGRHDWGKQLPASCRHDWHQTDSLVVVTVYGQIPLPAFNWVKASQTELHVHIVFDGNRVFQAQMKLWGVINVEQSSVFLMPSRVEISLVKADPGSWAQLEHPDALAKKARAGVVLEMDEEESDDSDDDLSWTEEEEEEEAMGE
inactive: [1] 0.139 | [2] 0.045 | [3] -0.07 | [4] -0.032 | [5] 0.443 | [6] 0.005

HTT (UniProt P42858)
Chain of UniProt P42858 (P42858 whole entry, looked up): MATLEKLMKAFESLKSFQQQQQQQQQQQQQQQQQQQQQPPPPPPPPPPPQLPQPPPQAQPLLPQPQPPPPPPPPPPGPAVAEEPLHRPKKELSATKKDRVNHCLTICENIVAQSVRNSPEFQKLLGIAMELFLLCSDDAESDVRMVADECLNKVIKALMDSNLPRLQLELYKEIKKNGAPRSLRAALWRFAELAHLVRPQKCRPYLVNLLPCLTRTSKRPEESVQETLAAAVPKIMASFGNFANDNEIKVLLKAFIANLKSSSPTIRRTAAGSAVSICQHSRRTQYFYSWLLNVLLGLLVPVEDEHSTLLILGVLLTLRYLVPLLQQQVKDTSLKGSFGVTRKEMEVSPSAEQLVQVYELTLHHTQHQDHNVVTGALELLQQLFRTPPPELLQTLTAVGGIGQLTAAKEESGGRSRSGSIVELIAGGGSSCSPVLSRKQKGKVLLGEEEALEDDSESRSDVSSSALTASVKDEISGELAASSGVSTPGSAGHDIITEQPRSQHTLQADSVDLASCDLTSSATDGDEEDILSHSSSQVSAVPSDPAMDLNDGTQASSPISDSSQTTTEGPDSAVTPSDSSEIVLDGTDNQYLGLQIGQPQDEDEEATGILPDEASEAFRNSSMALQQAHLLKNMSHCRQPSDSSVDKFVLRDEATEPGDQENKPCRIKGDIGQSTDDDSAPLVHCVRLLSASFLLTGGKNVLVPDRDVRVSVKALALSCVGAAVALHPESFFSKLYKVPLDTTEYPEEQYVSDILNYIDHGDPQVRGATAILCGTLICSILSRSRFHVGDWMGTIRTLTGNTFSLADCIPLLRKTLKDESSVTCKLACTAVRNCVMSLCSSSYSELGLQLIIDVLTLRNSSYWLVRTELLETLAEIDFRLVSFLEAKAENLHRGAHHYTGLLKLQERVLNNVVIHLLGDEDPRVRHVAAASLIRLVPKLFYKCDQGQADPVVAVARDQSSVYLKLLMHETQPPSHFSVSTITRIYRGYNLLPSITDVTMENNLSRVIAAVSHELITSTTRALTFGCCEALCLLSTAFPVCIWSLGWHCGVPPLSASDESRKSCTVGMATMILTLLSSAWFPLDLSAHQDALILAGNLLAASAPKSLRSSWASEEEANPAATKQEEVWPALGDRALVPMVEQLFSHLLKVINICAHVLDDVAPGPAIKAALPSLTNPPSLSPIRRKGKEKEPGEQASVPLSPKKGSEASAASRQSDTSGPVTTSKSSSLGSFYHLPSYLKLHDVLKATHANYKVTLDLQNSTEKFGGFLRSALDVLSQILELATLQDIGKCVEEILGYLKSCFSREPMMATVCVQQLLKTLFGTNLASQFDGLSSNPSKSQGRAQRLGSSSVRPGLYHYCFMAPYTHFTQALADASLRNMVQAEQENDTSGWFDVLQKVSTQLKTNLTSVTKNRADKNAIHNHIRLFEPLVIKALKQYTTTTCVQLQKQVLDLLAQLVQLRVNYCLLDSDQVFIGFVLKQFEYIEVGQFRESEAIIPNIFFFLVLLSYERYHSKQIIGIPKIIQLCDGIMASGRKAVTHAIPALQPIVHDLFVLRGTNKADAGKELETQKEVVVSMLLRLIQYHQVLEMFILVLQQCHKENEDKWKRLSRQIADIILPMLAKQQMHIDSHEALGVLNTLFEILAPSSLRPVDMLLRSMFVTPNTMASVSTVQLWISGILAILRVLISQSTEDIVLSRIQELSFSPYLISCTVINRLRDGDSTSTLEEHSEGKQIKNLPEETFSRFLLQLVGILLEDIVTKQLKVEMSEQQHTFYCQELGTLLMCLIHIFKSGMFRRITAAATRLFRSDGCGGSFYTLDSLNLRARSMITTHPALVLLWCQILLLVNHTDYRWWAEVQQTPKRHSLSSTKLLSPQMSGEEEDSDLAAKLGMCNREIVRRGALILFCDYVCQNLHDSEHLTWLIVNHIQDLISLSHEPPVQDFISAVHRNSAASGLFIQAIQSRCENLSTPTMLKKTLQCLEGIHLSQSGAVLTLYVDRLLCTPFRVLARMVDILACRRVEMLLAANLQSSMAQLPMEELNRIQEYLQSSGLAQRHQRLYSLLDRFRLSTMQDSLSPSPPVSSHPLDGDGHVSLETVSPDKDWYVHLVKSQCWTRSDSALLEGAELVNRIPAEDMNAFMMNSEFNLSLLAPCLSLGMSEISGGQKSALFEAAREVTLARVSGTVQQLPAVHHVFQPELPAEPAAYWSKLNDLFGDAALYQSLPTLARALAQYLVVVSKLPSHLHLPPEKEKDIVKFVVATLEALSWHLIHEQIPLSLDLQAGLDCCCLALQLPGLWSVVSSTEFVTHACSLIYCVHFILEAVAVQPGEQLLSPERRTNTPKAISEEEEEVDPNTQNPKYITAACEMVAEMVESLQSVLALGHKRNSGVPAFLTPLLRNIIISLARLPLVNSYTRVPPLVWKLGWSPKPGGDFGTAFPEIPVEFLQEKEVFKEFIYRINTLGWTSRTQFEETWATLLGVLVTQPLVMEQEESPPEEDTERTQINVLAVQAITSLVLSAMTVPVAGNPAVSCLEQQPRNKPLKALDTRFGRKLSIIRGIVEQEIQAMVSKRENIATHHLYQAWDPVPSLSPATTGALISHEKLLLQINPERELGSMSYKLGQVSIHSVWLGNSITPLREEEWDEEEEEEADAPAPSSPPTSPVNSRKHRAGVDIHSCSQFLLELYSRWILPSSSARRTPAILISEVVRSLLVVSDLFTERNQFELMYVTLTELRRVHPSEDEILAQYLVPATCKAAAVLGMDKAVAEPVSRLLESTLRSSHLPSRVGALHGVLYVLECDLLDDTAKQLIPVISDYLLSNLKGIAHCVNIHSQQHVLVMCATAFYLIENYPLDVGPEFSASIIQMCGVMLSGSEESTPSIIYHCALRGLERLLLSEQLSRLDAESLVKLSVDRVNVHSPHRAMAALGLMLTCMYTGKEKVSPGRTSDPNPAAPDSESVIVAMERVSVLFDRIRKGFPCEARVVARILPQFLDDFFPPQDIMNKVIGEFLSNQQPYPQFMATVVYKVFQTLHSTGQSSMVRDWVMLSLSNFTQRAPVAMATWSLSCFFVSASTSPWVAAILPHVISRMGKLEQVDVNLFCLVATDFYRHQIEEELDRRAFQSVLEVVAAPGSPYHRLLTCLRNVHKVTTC
inactive: [7] 0.11 | [8] 0.065 | [9] 0.008 | [10] -0.032 | [11] 0.047 | [1] -0.032 | [12] 0.035 | [13] 0.04 | [2] -0.083 | [14] 0.044 | [3] -0.063 | [15] 0.052 | [4] -0.039 | [5] 0.152 | [6] -0.033 | [16] 0.01

GSTM2 (UniProt P28161)
inactive: [7] 0.081 | [17] 0.009 | [8] -0.006 | [9] -0.067 | [10] -0.021 | [11] -0.119 | [1] -0.033 | [13] 0.004 | [18] -0.021 | [2] -0.005 | [19] 0.07 | [14] 0.024 | [3] 0.015 | [20] 0.005 | [15] -0.027 | [4] 0.131 | [5] -0.091 | [6] 0.003

IGF2BP2 isoform 6 (UniProt Q9Y6M1)
inactive: [17] -0.031 | [18] -0.016 | [19] -0.003 | [20] -0.153

HMGA1 isoform 2 (UniProt P17096)
Chain of UniProt P17096 (P17096 whole entry, looked up): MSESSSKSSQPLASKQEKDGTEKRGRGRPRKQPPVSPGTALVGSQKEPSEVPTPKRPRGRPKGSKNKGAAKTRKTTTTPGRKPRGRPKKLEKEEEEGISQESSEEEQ
active: [4] 0.875
inactive: [17] 0.053 | [8] -0.122 | [9] 0.088 | [10] -0.029 | [11] 0.047 | [1] -0.229 | [12] -0.034 | [13] 0.054 | [18] 0.01 | [19] 0.019 | [20] 0.034 | [15] 0.027 | [5] -0.339 | [6] 0.053 | [16] -0.106

GTPBP6 (UniProt O43824)
inactive: [1] -0.617 | [2] -0.089 | [3] 0.32 | [4] -0.062 | [5] -0.096 | [6] -0.166

GPN2 (UniProt Q9H9Y4)
inactive: [17] -0.022 | [8] 0.12 | [9] 0.028 | [10] -0.042 | [11] 0.036 | [1] 0.025 | [12] 0.067 | [13] 0.057 | [18] 0.019 | [2] -0.027 | [19] 0.026 | [3] -0.098 | [20] -0.028 | [15] 0.072 | [4] 0.009 | [5] 0.019 | [6] 0.003 | [16] 0.021

HOMER3 (UniProt Q9NSC5)
inactive: [7] -0.095 | [17] -0.01 | [12] -0.028 | [18] 0.048 | [19] 0.123 | [14] -0.129 | [20] -0.011 | [4] 0.037 | [5] -0.071 | [16] 0.028

ISL2 (UniProt Q96A47)
active: [4] 0.832 | [5] -0.397
inactive: [7] 0.05 | [8] 0.056 | [9] -0.089 | [10] 0.019 | [1] -0.003 | [12] -0.075 | [13] 0.01 | [14] -0.108 | [15] 0.018 | [6] 0.028 | [16] -0.107

HNRNPM (UniProt M0R019)
inactive: [2] -0.137

HNRNPD (UniProt D6RF44)
inactive: [11] 0.111 | [12] -0.334 | [16] 0.079

GYPA (UniProt P02724)
inactive: [7] 0.318 | [17] 0.102 | [8] -0.052 | [9] 0.054 | [10] -0.095 | [1] -0.085 | [12] 0.018 | [13] -0.037 | [18] -0.034 | [2] -0.011 | [19] -0.008 | [14] 0.254 | [3] 0.188 | [20] 0.009 | [15] -0.081 | [5] -0.259 | [6] 0.01 | [16] 0.011
active: [4] 0.587

IPP (UniProt Q9Y573)
inactive: [17] 0.042 | [8] 0.14 | [9] -0.056 | [10] -0.073 | [1] -0.006 | [13] 0.088 | [18] -0.044 | [2] -0.102 | [19] 0.056 | [3] 0.169 | [20] -0.162 | [15] 0.006 | [4] 0.057 | [5] -0.014 | [6] -0.035

HMGN5 (UniProt Q5JSK9)
inactive: [7] 0.051 | [17] -0.007 | [11] -0.094 | [18] -0.005 | [19] -0.013 | [14] -0.03 | [3] 0.039 | [20] 0.054

KDM5B isoform 2 (UniProt Q9UGL1)
Chain of UniProt Q9UGL1 (Q9UGL1 whole entry, looked up): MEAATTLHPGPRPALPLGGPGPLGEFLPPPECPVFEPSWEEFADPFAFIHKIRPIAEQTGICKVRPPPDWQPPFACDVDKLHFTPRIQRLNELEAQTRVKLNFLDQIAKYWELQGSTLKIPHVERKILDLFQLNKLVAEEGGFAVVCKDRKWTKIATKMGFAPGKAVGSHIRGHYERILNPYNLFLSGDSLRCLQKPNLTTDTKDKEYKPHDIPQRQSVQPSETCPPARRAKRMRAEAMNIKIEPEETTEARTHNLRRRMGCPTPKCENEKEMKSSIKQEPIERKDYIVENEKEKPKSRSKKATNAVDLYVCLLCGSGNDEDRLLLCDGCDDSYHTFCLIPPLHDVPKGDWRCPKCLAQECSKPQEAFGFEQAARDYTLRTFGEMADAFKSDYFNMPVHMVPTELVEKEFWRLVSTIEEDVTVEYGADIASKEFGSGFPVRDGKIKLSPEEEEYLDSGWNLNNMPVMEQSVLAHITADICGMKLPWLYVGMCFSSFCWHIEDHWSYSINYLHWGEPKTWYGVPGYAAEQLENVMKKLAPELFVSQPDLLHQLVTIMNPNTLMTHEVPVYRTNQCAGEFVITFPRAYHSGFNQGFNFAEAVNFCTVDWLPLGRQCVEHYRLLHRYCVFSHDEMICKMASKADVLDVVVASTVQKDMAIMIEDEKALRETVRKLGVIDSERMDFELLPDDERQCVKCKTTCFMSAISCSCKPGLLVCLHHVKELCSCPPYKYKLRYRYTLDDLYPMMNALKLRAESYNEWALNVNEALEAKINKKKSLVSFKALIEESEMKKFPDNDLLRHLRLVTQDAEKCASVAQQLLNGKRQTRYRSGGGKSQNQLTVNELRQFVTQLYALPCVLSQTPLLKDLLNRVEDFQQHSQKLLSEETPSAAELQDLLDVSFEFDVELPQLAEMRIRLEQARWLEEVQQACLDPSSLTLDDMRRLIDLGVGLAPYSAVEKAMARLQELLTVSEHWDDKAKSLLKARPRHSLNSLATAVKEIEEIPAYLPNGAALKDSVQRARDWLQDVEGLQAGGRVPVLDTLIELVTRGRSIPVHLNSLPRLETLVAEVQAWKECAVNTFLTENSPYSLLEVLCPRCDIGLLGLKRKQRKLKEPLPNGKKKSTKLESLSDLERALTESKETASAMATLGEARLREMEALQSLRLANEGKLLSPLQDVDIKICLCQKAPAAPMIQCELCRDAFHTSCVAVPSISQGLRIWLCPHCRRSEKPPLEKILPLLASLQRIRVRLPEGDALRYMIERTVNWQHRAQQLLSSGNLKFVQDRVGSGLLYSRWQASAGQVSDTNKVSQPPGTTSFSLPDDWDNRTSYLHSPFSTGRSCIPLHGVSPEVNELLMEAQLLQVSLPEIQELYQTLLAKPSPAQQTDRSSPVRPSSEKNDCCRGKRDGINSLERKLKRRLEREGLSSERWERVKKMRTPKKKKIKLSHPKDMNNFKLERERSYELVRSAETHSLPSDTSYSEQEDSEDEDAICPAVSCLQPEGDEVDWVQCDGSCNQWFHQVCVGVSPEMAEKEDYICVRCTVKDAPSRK
inactive: [7] -0.075 | [17] -0.046 | [8] -0.083 | [9] -0.165 | [10] -0.072 | [1] -0.129 | [12] -0.016 | [13] -0.095 | [18] -0.098 | [2] 0.043 | [19] 0.073 | [14] 0.039 | [3] 0.138 | [20] 0.071 | [15] -0.059 | [4] -0.107 | [5] -0.034 | [6] -0.113 | [16] -0.136

HNRNPL, A0A3B3ITJ4
inactive: [7] 0.033 | [17] 0.033 | [18] -0.104 | [19] 0.087 | [14] 0.14 | [20] -0.072

KIAA0930 isoform 2 (UniProt Q6ICG6)
inactive: [7] -0.16 | [17] -0.032 | [8] 0.091 | [9] -0.085 | [11] -0.014 | [1] -0.119 | [12] 0.042 | [13] -0.289 | [18] -0.017 | [2] -0.118 | [19] -0.009 | [14] 0.002 | [3] 0.162 | [20] 0.14 | [15] 0.159 | [4] -0.078 | [5] 0.028 | [6] 0.098 | [16] 0.075

HECW2 (UniProt Q9P2P5)
inactive: [8] 0.106 | [9] -0.148 | [10] -0.036 | [11] 0.019 | [1] -0.091 | [12] 0.116 | [13] 0.073 | [2] 0.026 | [3] -0.213 | [15] -0.04 | [6] 0.055 | [16] 0.065

HDAC3 (UniProt E7ESJ6)
inactive: [17] -0.107 | [18] -0.004 | [19] 0.031 | [20] -0.16

HYDIN (UniProt Q4G0P3)
inactive: [17] -0.076 | [8] 0.148 | [9] -0.071 | [1] -0.05 | [13] -0.107 | [18] 0.017 | [2] -0.075 | [19] 0.081 | [3] 0.089 | [20] 0.021 | [15] 0.76 | [6] 0.028

HNRNPUL1 (UniProt M0R247)
inactive: [7] -0.045 | [10] 0.016 | [14] 0.109 | [4] 0.004 | [5] 0.037

IRS2 (UniProt Q9Y4H2)
inactive: [7] -0.089 | [17] -0.209 | [8] 0.014 | [9] 0.047 | [10] 0.03 | [11] 0.049 | [1] -0.079 | [12] 0.118 | [13] -0.051 | [18] 0.254 | [19] 0.026 | [14] -0.019 | [20] -0.073 | [15] 0.047 | [4] -0.698 | [5] 0.341 | [6] 0.013 | [16] -0.025

ITPRIP (UniProt Q8IWB1)
inactive: [10] 0.023 | [1] 0.041 | [6] -0.143
